ssDAF-12 act: activates DAF-12 receptor from parasite S. stercoralis; AID 652126; actives 1% (n = 370,000); activation, % at 6.8 µM; HEK293 ssDAF-12/GRIP1 lit1-tk-luc reporter, luminescence; % of 3 µM dafachronic acid response;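 active means activation above the mean over all tested compounds plus 3 SD, cut at about 0.9% in these data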;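 further: 0% = DMSO-only wells and 100% = 3 µM delta7-dafachronic acid wells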
hgDAF-12 ag: agonists of H. glycines DAF-12 nuclear receptor | activation, % at 6.8 µM | actives 1.8% (n = 370,000) | HEK293 GAL4-hgDAF12 UAS-luciferase reporter, agonist luminescence; normalized to butyrate control | AID 687014;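 active means activation above a cutoff set at the mean of all screened compounds plus 3 SD, cut at about 10% in these data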;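 further: 0% = DMSO wells and 100% = sodium butyrate wells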
DAX1 inh-1: inhibitors of human orphan nuclear receptor DAX1 (NR0B1); inhibition, % at 6.75 µM; AID 504766; HEK293 Gal4-DAX1 luciferase reporter, luminescence; actives 0.99% (n = 340,000);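 active means inhibition above the mean over all tested compounds plus 3 SD, cut at about 4.2% in these data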;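 further: 0% = DAX1-transfected cells with DMSO and 100% = empty-vector control cells with DMSO; inhibition shows as a rise in luminescence from relieved DAX1 repression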
Target sequence (P51843 207-470 limits assumed): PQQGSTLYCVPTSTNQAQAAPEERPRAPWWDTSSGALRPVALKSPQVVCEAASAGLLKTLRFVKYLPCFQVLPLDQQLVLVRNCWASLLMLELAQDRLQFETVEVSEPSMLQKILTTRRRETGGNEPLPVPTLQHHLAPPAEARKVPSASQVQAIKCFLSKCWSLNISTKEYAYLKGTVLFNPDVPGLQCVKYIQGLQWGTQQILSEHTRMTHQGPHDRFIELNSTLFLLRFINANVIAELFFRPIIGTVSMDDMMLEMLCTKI
hcDAF12 agonist: activators of H. contortus DAF-12 nuclear receptor; HEK293 hcDAF-12 lit1-tk-luc reporter, luminescence; 0% DMSO, 100% Δ7-dafachronic acid; activation, % at 6.8 µM; actives 1.4% (n = 370,000);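 active means activation above the mean of all tested compounds plus 3 SD, cut at about 5.5% in these data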;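 further: 100% = response to 3 µM Δ7-dafachronic acid high control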
DAX1 inh-2: blocks DAX1 repression of SF-1 activated StAR promoter; inhibition, % at 6.8 µM; AID 652010; HEK293T StAR-luciferase reporter, SF-1/DAX-1 repression relief; actives 1.1% (n = 370,000);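 active means inhibition above the mean over all tested compounds plus 3 SD, cut at about 3.6% in these data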;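 further: 0% = DAX-1 cells with DMSO and 100% = cells lacking DAX-1 with DMSO; higher inhibition means more luminescence from relief of DAX-1 repression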
* hit, by the source's call; · = no result given. A selection: hits, their analogues and other compounds. The true share with any hit is near 4.1%.

SMILES | ssDAF-12 act | hgDAF-12 ag | DAX1 inh-1 | hcDAF12 agonist | DAX1 inh-2
CCOc1ccc2cc(C3CC(c4ccco4)=NN3S(C)(=O)=O)c(Cl)nc2c1 (stereo unspecified) | -1 | -4 | 0 | -1 | -1
COC(=O)c1cc(-c2cccc(C#N)c2)c(=O)n2c1CCC2 | 0 | -1 | · | -3 | -1
O=C(Nc1ccccc1Cl)c1ccc(Cl)cc1Cl | -1 | 4 | 1 | -1 | 0
O=C(NC(c1ccc(Cl)cc1)c1cnccn1)C1CCN(Cc2cccc(C(F)(F)F)c2)CC1 (stereo unspecified) | -1 | -2 | · | -2 | 0
CCN1CCCCC(NC(=O)c2ccccc2)C1=O (stereo unspecified) | -1 | -2 | · | 0 | 1
CC(C)(C)c1ccc(C(=O)Nc2cc(Cl)ccc2-c2nn[nH]n2)cc1 | -1 | 1 | · | 3 | ·
O=C(Nc1ccccc1)c1ccc(-c2ccccc2C(F)(F)F)o1 | -1 | 7 | 0 | -1 | 1
O=C1C(=O)N(c2ccccc2)C(c2ccccc2[N+](=O)[O-])/C1=C(\O)c1ccccc1 (stereo unspecified) | 1.6* | 4 | 0 | 5 | -1
Cc1ccn2c(NC3CCCCC3)c(C)nc2c1 | -1 | 1 | 5.1* | 0 | -1
Cc1csc(NC(=O)c2nc3nc(C)cc(C)n3n2)n1 | 0 | 9 | 3 | 4 | 2
Cc1ccc(C(=O)NCCCc2ccccc2)s1 | 0 | 10 | 3 | 6.2* | 1
CCCCNC(=O)C1CCN(Cc2ccc(OCc3ccccc3)cc2)CC1 | 0 | 11* | 0 | 0 | 0
Nc1ccc2nc(-c3ccccc3)cnc2c1 | 0 | 7 | 3 | 5 | 1
CCOC(=O)C1CCCN(C(=O)c2ccc(-c3ccccc3Cl)o2)C1 (stereo unspecified) | 0 | 7 | 0 | 0 | 4.3*
CCOC(=O)CSc1nc(CC)nc2ccccc12 | -2 | 1 | 0 | 0 | 0
O=[N+]([O-])c1ccc(/C=N/NC(=S)Nc2ccccc2C(F)(F)F)o1 | -1 | -1 | 4.2* | 0 | -1
CCCN1CCS(=O)(=O)N(Cc2cn(Cc3ccccc3)nn2)C(C(=O)OC)C1 (stereo unspecified) | -1 | -3 | · | 0 | 0
N#Cc1c(Cl)c(Cl)c2nnc(-c3ccc(Br)cc3)n2c1Cl | 1.2* | 2 | · | 3 | -1
C(=N\N1CCN(c2ccccn2)CC1)/c1ccccn1 | 1.1* | 6 | 2 | 3 | 2
O=C(NCc1ccccc1F)C1C2C=CC3(CN(Cc4ccccc4)C(=O)C13)O2 (stereo unspecified) | -1 | -1 | · | -2 | 0
Cc1nnc(SC(C)C(=O)NC2CCCCC2C)n1N (stereo unspecified) | -1 | -1 | 4.3* | -2 | 0
O=C(Nc1ccc2c(c1)OCO2)Nc1ccccn1 | 0 | 12* | 1 | 2 | 2
CNC(=S)N(CCc1ccc(OC)c(OC)c1)C1CC(=O)N(c2ccccc2)C1=O (stereo unspecified) | · | · | 5.0* | · | ·
CCOc1ccc(NC(=O)CCNS(=O)(=O)c2ccc3c(c2)oc(=O)n3C)cc1 | -1 | 1 | 0 | 5.9* | -2
O=C(Nc1ccc2c(c1)OCCO2)c1ccco1 | 0 | 4 | 2 | 1 | 3
SMILES | ssDAF-12 act | hgDAF-12 ag | DAX1 inh-1 | hcDAF12 agonist | DAX1 inh-2
O=C(OCC(=O)N1CCc2ccccc2C1)c1ccc(F)cc1Cl | -1 | 11* | 1 | 0 | 1
N#Cc1ccc(S(=O)(=O)N2CCCc3nc(-c4ccc(Br)cc4)ccc32)cc1 | 1.4* | 1 | · | 1 | -1
COc1ccc(C2=NN(CN3C(=O)C(=O)c4ccccc43)C(c3ccc(OC)cc3)C2)cc1 (stereo unspecified) | -1 | 11* | 0 | 1 | 0
Cc1cc(C(=O)CSc2nnc(-c3ccncc3)n2-c2ccccc2)c(C)n1C | -1 | -1 | 7.4* | -2 | -2
C=CCN1C(=O)[C@@H](CC(=O)NCCC(C)C)[C@]2(C(=O)OC)CCCCC=C12 | -1 | -4 | · | -1 | 0
O=C(Cc1ccccc1)NNc1ccc2ccccc2c1 | 0 | 1 | 3 | 5.9* | 2
CCCCOCCCNC(=O)C[C@@H]1C[C@@]2(C(=O)OCC)CCC=C2N(Cc2ccccc2)C1=O | -1 | 1 | · | 0 | 0
Cn1cc(CN2CCc3c([nH]c4ccccc34)C2C(C)(C)C)cn1 (stereo unspecified) | -1 | -2 | 0 | 5.9* | -1
O=C(c1cc(Cl)ccc1F)N1CCCC(c2nc(-c3cccs3)no2)C1 (stereo unspecified) | -1 | 3 | · | -1 | 0
O=C(Nc1cccc(C(=O)Nc2ccc(F)cc2F)c1)c1ccccc1 | -1 | -1 | 7.2* | -3 | 0
C=CCn1c(SCC(=O)N2CCCC2)nc2c([nH]c3ccccc32)c1=O | 1.0* | 1 | 0 | 6.3* | 1
FC(F)Oc1ccccc1/C=N/n1cnc2ccccc21 | -1 | 11* | 0 | 3 | 0
O=C1CC(C(=O)Nc2ccccc2)S/C(=N\NC(=O)c2ccccc2Cl)N1 (stereo unspecified) | -2 | 3 | 4.3* | 0 | 0
Cc1ccc2c(c1)/C(=C/c1ccco1)C(=O)N2 | -2 | 0 | 5.1* | 0 | -1
CN1C(=O)c2cc(NC(=O)C3CC3)ccc2OC[C@H]2O[C@@H](CC(=O)NC3CCC3)CC[C@@H]21 | -2 | 2 | · | -2 | 0
COc1ccc2c(c1)O/C(=C\c1sccc1C)C2=O | -1 | 11* | 0 | 2 | 0
COc1cccc(NC(=O)n2nc(N)cc2-c2ccc(Cl)cc2)c1 | -1 | 12* | -1 | 0 | -1
CCN(CC)CCn1c2c(c(SCC(=O)Nc3ccc(F)c(F)c3)nc1=O)CCC2 | -1 | -3 | -1 | 0 | 0
CC(=O)C1=C(O)C(=O)N(CCc2c[nH]c3ccccc23)C1c1ccc(O)cc1 (stereo unspecified) | 0 | 2 | 4.4* | 2 | 0
c1ccc(C2Nc3ccccc3-c3nc4ccccc4n32)nc1 (stereo unspecified) | 0 | 10 | 1 | 0 | 1
CCn1c(SCC(=O)Nc2cc(C)on2)nc2c([nH]c3ccccc32)c1=O | 0 | 1 | 0 | 6.0* | 1
N#CCCN/N=C(/Cc1nc2ccccc2[nH]1)c1cccc(Cl)c1 | 1.3* | 1 | 0 | 4 | 0
COc1ccc(C(C)=O)cc1CN1C(=O)NC(CC(C)C)C1=O (stereo unspecified) | -2 | -2 | 4.4* | -1 | 0
COCC#Cc1ccc(CC[C@H]2O[C@H]3CC[C@H](CO)O[C@H]3C[C@H]2n2cc(C(C)(C)O)nn2)cc1 | -2 | 1 | · | -2 | 0
O=C(CCc1nc2ccccc2c(=O)[nH]1)NNC(=O)COc1ccccc1Cl | -1 | -3 | 1 | -2 | 1
CC(=O)c1ccc(NC(=O)c2noc3c2CCC3)cc1 | -1 | 6 | -5 | 3 | 2

Source: PubChem BioAssay (The Scripps Research Institute Molecular Screening Center)
